{"source": "PubChem BioAssay (EPA / NIEHS)", "note": "Results filed as inconclusive are left out. Activity calls are given as the source filed them. How the source made its calls: active means hit-call score of the fitted dose curve at least 0.9, where 1 is the maximum; inconclusive means response in the unintended direction; inactive means score below 0.9."}
{"assay": "ACEA_AR_agonist_AUC_viability: ACEA Biosciences xCELLigence Real-Time Cell Analysis on Androgen Receptor Agonism for Viability (AID 2283775);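 on AC50: viability read 80 hours after compound addition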", "how_it_was_run": "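Viability endpoint from xCELLigence impedance in 22Rv1 prostate cells at 80 h. Eight-point series, 100 uM maximum final.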"}
{"molecule": "COc1cc(/C=C/C(=O)CC(=O)/C=C/c2ccc(O)c(OC)c2)ccc1O", "AC50": "27 µM (active)"}
{"molecule": "CC(=O)OC/C=C(\\C)CCC=C(C)C", "outcome": "inactive"}
{"molecule": "CCCCCCC(=O)OCC", "AC50": "87.7 µM (active)"}
{"molecule": "Cc1cccc(Nc2cc(Cl)nc(SCC(=O)O)n2)c1C", "outcome": "inactive"}
{"molecule": "COc1ccc2c(c1)c(CC(=O)O)c(C)n2C(=O)c1ccc(Cl)cc1", "AC50": "37 µM (active)"}
{"molecule": "COc1cccc2c1C(=O)c1c(O)c3c(c(O)c1C2=O)C[C@@](O)(C(=O)CO)C[C@@H]3O[C@H]1C[C@H](N)[C@H](O)[C@H](C)O1", "AC50": "0.0985 µM (active)"}
{"molecule": "Cc1nc(-c2ccc3c(c2)CCN(CCC2CCC(NC(=O)/C=C/c4ccc(F)cc4)CC2)CC3)no1", "note": "(centres undefined)", "outcome": "inactive"}
{"molecule": "CCCCCCCCCCC", "outcome": "inactive"}
{"molecule": "Cc1cccc([N+](=O)[O-])c1C", "outcome": "inactive"}
{"molecule": "CNCc1cc(F)ccc1Oc1ccc(Cl)c(Cl)c1", "AC50": "75.9 µM (active)"}
{"molecule": "COCCOC[C@H](CC1(C(=O)NC2CCC(C(=O)O)CC2)CCCC1)C(=O)Oc1ccc2c(c1)CCC2", "note": "(some centres undefined)", "outcome": "inactive"}
{"molecule": "C1CCC(SSC2CCCCC2)CC1", "AC50": "77.7 µM (active)"}
{"molecule": "Oc1ccc2c(c1)OC[C@@H](N1CCC(O)(c3ccc(F)cc3)CC1)[C@H]2O", "outcome": "inactive"}
{"molecule": "CCCCCC(=O)O", "outcome": "inactive"}
{"molecule": "O=C(O)Cc1ccccc1Nc1c(Cl)cccc1Cl", "AC50": "42.1 µM (active)"}
{"molecule": "Cc1ccc(C)c(C)c1", "outcome": "inactive"}
{"molecule": "COc1ccc(S(=O)(=O)N2C(=O)[C@@](c3ccccc3OC)(N3C[C@H](O)C[C@H]3C(=O)N(C)C)c3cc(Cl)ccc32)c(OC)c1", "AC50": "20.3 µM (active)"}
{"molecule": "CC(=O)Oc1ccccc1C(=O)O", "outcome": "inactive"}
{"molecule": "COc1cc(-c2nc(NC(=O)c3cc4cc(C)cc(C)c4n3CC(=O)O)sc2CCC2CCCCC2)c(OC)cc1Cl", "AC50": "9.71 µM (active)"}
{"molecule": "O=C(N[C@@H](Cc1ccccc1)[C@@H](O)C(=O)N1C[C@@H](O)[C@@H](O)C1)c1cc2cc(Cl)ccc2[nH]1", "AC50": "69.6 µM (active)"}
{"assay": "ACEA_AR_antagonist_AUC_viability: ACEA Biosciences xCELLigence Real-Time Cell Analysis on Androgen Receptor Antagonism for Viability (AID 2283776);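 further: 22Rv1 human prostate cancer cells growing on impedance electrode plates; hits lower the growth signal relative to DMSO meaning cytotoxicity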", "how_it_was_run": "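Impedance read-out (RT-CES): area under growth curve at 80 h post-dose, loss of signal scored vs DMSO baseline. 22Rv1 cells; 8-pt 1:4 series, top 100 uM final, ≤0.5% DMSO; biological duplicate.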"}
{"molecule": "COc1cc(/C=C/C(=O)CC(=O)/C=C/c2ccc(O)c(OC)c2)ccc1O", "AC50": "23.2 µM (active)"}
{"molecule": "CC(=O)OC/C=C(\\C)CCC=C(C)C", "outcome": "inactive"}
{"molecule": "CCCCCCC(=O)OCC", "outcome": "inactive"}
{"molecule": "Cc1cccc(Nc2cc(Cl)nc(SCC(=O)O)n2)c1C", "outcome": "inactive"}
{"molecule": "COCCOCCOC", "outcome": "inactive"}
{"molecule": "COc1ccc2c(c1)c(CC(=O)O)c(C)n2C(=O)c1ccc(Cl)cc1", "AC50": "25.4 µM (active)"}
{"molecule": "COc1cccc2c1C(=O)c1c(O)c3c(c(O)c1C2=O)C[C@@](O)(C(=O)CO)C[C@@H]3O[C@H]1C[C@H](N)[C@H](O)[C@H](C)O1", "AC50": "0.0588 µM (active)"}
{"molecule": "Cc1nc(-c2ccc3c(c2)CCN(CCC2CCC(NC(=O)/C=C/c4ccc(F)cc4)CC2)CC3)no1", "note": "(centres undefined)", "AC50": "16.8 µM (active)"}
{"molecule": "Cc1cccc([N+](=O)[O-])c1C", "outcome": "inactive"}
{"molecule": "CNCc1cc(F)ccc1Oc1ccc(Cl)c(Cl)c1", "AC50": "67.4 µM (active)"}
{"molecule": "COCCOC[C@H](CC1(C(=O)NC2CCC(C(=O)O)CC2)CCCC1)C(=O)Oc1ccc2c(c1)CCC2", "note": "(some centres undefined)", "AC50": "16.5 µM (active)"}
{"molecule": "C1CCC(SSC2CCCCC2)CC1", "AC50": "78.3 µM (active)"}
{"molecule": "Oc1ccc2c(c1)OC[C@@H](N1CCC(O)(c3ccc(F)cc3)CC1)[C@H]2O", "outcome": "inactive"}
{"molecule": "CC(=O)OCCOCCOCCOC(C)=O", "outcome": "inactive"}
{"molecule": "CCCCCC(=O)O", "outcome": "inactive"}
{"molecule": "O=C(O)Cc1ccccc1Nc1c(Cl)cccc1Cl", "AC50": "50 µM (active)"}
{"molecule": "CCCCCCOCCO", "outcome": "inactive"}
{"molecule": "Cc1ccc(C)c(C)c1", "outcome": "inactive"}
{"molecule": "COc1ccc(S(=O)(=O)N2C(=O)[C@@](c3ccccc3OC)(N3C[C@H](O)C[C@H]3C(=O)N(C)C)c3cc(Cl)ccc32)c(OC)c1", "AC50": "20.5 µM (active)"}
{"molecule": "CCCCCCCCCCO", "outcome": "inactive"}
{"molecule": "CC(=O)Oc1ccccc1C(=O)O", "outcome": "inactive"}
{"molecule": "COc1cc(-c2nc(NC(=O)c3cc4cc(C)cc(C)c4n3CC(=O)O)sc2CCC2CCCCC2)c(OC)cc1Cl", "AC50": "9.23 µM (active)"}
{"molecule": "C=CCOC(=O)c1ccccc1C(=O)OCC=C", "outcome": "inactive"}
{"molecule": "O=C(N[C@@H](Cc1ccccc1)[C@@H](O)C(=O)N1C[C@@H](O)[C@@H](O)C1)c1cc2cc(Cl)ccc2[nH]1", "AC50": "30.9 µM (active)"}
